Compounds with a hit are over-represented: about 6.2% of the library has one in this group of screens.
Luc counter – counter-screen: inhibitors of Kinase-Glo firefly luciferase | Q27757 | Potency, µM (titrated, usually from 38.3 µM), hits mostly inhibitors | 200,000 compounds, 0.28% hits | Kinase-Glo luciferase, ATP luminescence, 8 min; also: nearly all actives have a fitted effect of over 60% in size
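Inhibition of Kinase-Glo luciferase light generation was assessed at 10 uM ATP in pH 7.2 imidazole buffer, with luminescence measured after eight minutes at ambient temperature.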
RORgamma inh – ROR gamma (mouse) transcription inhibition; Drosophila S2 Gal4-RORgamma UAS-luciferase reporter, 20 h; P51450; Potency, µM (doses to about 53.6 µM), actives largely listed as inhibitors; 310,000 compounds, 5.4% hits; AID 2551; also: nearly all actives have a fitted effect of over 60% in size
Target sequence (P51450 whole entry, looked up, the tested form may be a part): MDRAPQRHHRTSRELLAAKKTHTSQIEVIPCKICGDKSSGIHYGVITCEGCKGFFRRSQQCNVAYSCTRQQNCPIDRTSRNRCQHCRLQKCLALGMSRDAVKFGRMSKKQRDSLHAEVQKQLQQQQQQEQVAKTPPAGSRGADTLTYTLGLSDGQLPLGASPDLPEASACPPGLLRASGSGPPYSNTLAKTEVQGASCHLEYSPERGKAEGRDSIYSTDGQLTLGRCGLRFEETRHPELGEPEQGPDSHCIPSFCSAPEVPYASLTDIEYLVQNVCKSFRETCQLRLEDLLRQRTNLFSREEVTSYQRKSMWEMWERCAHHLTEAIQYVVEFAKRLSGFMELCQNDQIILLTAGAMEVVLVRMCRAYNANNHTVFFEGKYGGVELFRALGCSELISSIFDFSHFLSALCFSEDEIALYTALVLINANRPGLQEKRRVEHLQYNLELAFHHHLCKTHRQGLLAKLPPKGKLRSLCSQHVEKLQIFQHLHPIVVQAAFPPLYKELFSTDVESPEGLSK
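ROR gamma transcriptional activity was tracked as Gal4-UAS luciferase output in stably transfected Drosophila Schneider cells, with compound added 1 hr before 700 uM copper sulfate induction and a 20 hr ambient-temperature incubation.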
VP16 counter – Gal4-VP16 reporter inhibition counter-screen. Drosophila S2 Gal4-VP16 UAS-luciferase, luminescence, 20 h. AID 2546. Potency, µM (doses to about 53.6 µM), usual class: inhibitors. 310,000 compounds, 3.5% hits;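 also: Gal4-VP16 expression switched on by copper sulfate through the metallothionein promoter; nearly all actives have a fitted effect of over 50% in size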
Large screens that a line does not name were inactive. Calls follow the shape of the dose curve; as a rule, active = well fitted curve in the direction sought with a large enough effect; inconclusive = small, poorly fitted or top-dose-only effect, or another doubt; inactive = no such curve, though single readings can be large; an effect the other way counts as inactive or inconclusive.

COC(=O)[C@H](COC(C)(C)C)NC(=O)O[C@@H]1C(=O)c2ccc(OC)cc2O[C@H]1c1cccc(C(F)(F)F)c1	none
COc1ccccc1N(Cc1ccccc1)S(=O)(=O)c1cccc(C(=O)Nc2cc(C)ccn2)c1	RORgamma inh 6.31µM, VP16 counter 10µM (no result: Luc counter)
Cn1c(CNC(=O)OC(C)(C)C)nnc1SCc1c(Cl)cccc1Cl	none (no result: Luc counter)
NC(=O)C1CCCN1C(=O)C(Cc1cnc[nH]1)NC(=O)C1CCC(=O)N1 (stereo not given)	none (no result: Luc counter)
CCOc1ccccc1N=NC1C(=O)N(C(N)=S)N=C1C (stereo not given)	RORgamma inh 0.708µM, VP16 counter 1µM (no result: Luc counter)
O=C(NCCN1CCOCC1)c1ccncc1	none
Cn1c(=O)cnc2cnc(Nc3ccccc3)nc21	RORgamma inh inconclusive
O=C(CC1C(=O)NCCN1Cc1ccccn1)NCCc1ccccc1F (stereo not given)	none (no result: Luc counter)
COc1cc(C(=O)N/N=C/c2ccsc2C)cc(OC)c1OC	RORgamma inh 13µM, VP16 counter inconclusive
CC(C)S(=O)(=O)c1csc(C(=O)NN)c1-n1cccc1	RORgamma inh inconclusive (no result: Luc counter)
O=C(Nc1ccccc1NC(=O)c1c(F)cccc1F)c1c(F)cccc1F	none (no result: Luc counter)
CC(C)(C)S(=O)(=O)c1cnc2c(-c3ccsc3)cnn2c1N	RORgamma inh 4.47µM
Cc1ccc(CC(=O)Nc2nccs2)cc1C	RORgamma inh inconclusive, VP16 counter 2.5µM (no result: Luc counter)
COc1ccc2c(c1)CCC/C2=N\NC(=O)c1ccoc1C	RORgamma inh 39.8µM, VP16 counter inconclusive
CNC(=O)c1ccsc1NC(=O)c1ccc(S(=O)(=O)N2CCCc3ccccc32)cc1	RORgamma inh inconclusive
C/C(=N\NC(=O)COc1ccccc1-c1ccccc1)c1ccccn1	RORgamma inh 1.12µM, VP16 counter inconclusive
Cc1ccccc1CC(=O)N1CCCc2ccccc21	none (no result: Luc counter)
O=C(CCC(=O)c1ccccc1)Nc1ccc(C(=O)O)cc1	none (no result: Luc counter)
C[C@H](O)C(N)C(=O)O (stereo not given in full)	none (no result: Luc counter)
Cc1[nH]c2ccccc2c1C(=O)CCl	RORgamma inh 13µM, VP16 counter 11µM
CC12CCC=CC1C(c1ccc(Br)cc1F)N(Cc1ccccc1)C2=O (stereo not given)	none (no result: Luc counter)
CC(C)CCN(C(=O)CNC(=O)c1ccco1)C(C(=O)NC1CCCCC1)c1ccco1 (stereo not given)	none
Cn1nnnc1Sc1ncnc2scc(-c3ccccc3)c12	RORgamma inh inconclusive
COc1ccc(S(=O)(=O)NC(CC(=O)O)c2ccco2)cc1 (stereo not given)	none
Cc1[nH]c2ccc(-c3nnc(SCC(=O)NCc4ccco4)n3Cc3ccccc3)cc2c1C	none
Nc1nnc(CC(=O)N/N=C/c2ccc(-c3ccccc3)o2)s1	none
Cc1c(C(=O)Nc2ccncc2)oc2ccccc12	none
CC(NC(=O)COC(=O)C1CSC2(C)CCC(=O)N12)C12CC3CC(CC(C3)C1)C2 (stereo not given)	none
O=C(COc1ccccc1)Nc1nnc(-c2ccc(Cl)s2)o1	RORgamma inh 13µM, VP16 counter 20µM
Cc1ccc2nc(NNC(=O)c3ccc4c(c3)OCCO4)sc2c1	RORgamma inh 4.5µM, VP16 counter inconclusive
CC(=O)c1ccc(NC(=S)NCCc2cccc(Cl)c2)cc1	RORgamma inh 18µM, VP16 counter inconclusive
CCOc1nc(OCC)c2cnn(C)c2n1	none (no result: Luc counter)
Cc1nnc(SCC2=C(C(=O)O)N3C(=O)C(NC(=O)c4cccc(F)c4F)C3SC2)s1 (stereo not given)	none
CCN(Cc1cc(=O)n2ccsc2n1)Cc1nc2cc(OC)c(OC)cc2c(=O)[nH]1	none (no result: Luc counter)
Nc1cccc(-c2nc3ccc(N)cc3s2)c1	Luc counter 13µM, RORgamma inh 3.5µM, VP16 counter inconclusive
COc1cccc(/C=C/c2ccc3cccc(O)c3n2)c1	RORgamma inh 3.55µM, VP16 counter 11.2µM (no result: Luc counter)
N#C/C(=C/c1cn(-c2ccccc2)nc1-c1cccc(OCc2ccc(F)cc2)c1)C(=O)NCCCn1ccnc1	RORgamma inh inconclusive, VP16 counter 11µM
Nc1c(Cl)ncnc1NCc1ccccc1	RORgamma inh inconclusive (no result: Luc counter)
C=CCO/N=C(/C)c1ccc(Oc2cnccn2)cc1	none
O=C(N/N=C/c1ccccc1OC(=O)c1ccc2c(c1)OCO2)c1ccccc1	RORgamma inh 11µM, VP16 counter inconclusive
Cc1ccc(C)c(NC(=O)C2CC(=O)N(C3CCCCC3)C2)c1 (stereo not given)	none (no result: Luc counter)
COc1ccc(C(=C2C(=O)Nc3ccccc32)c2ccc(OC)cc2)cc1	none (no result: Luc counter)
S=c1oc(-c2ccncc2)nn1CCc1ccncc1	none
O=C(N/N=C/c1oc(O)c2ccccc12)c1ccccc1O	RORgamma inh inconclusive
CCN(CC)CCCNc1cc(C)nc2cc(-c3cccs3)nn12	RORgamma inh 11µM, VP16 counter inconclusive
COc1ccc(S(=O)(=O)NCC2CCC(C(=O)NCCCN3CCCC3=O)CC2)cc1 (stereo not given)	none (no result: Luc counter)
COCCN1C(=O)c2ccc(C(=O)Nc3nccs3)cc2C1=O	none
O=C(COn1nnc2ccc(C(F)(F)F)cc21)Nc1nnc(-c2ccccc2)o1	RORgamma inh 7.1µM, VP16 counter 4.5µM
Cc1sc2ncnc(NCC(O)c3ccc([N+](=O)[O-])cc3)c2c1C (stereo not given)	RORgamma inh inconclusive, VP16 counter 5µM (no result: Luc counter)
C=CCNC(=S)N/N=C(\C)c1cccnc1	RORgamma inh 3.16µM, VP16 counter 20µM
S=C(NCc1ccccn1)Nc1ccc(Br)cc1Cl	RORgamma inh 7.08µM, VP16 counter inconclusive
O=C(NCC1CCCO1)c1ccc(N2CCCCC2)nc1 (stereo not given)	RORgamma inh inconclusive
CCOC(=O)N/N=C\c1ccc(C)s1	VP16 counter inconclusive
Nc1nc(CC(=O)O)cs1	none (no result: Luc counter)
Cc1cccc(OCC(=O)N2CCc3ccccc3C2)c1	VP16 counter inconclusive (no result: Luc counter)
O=C(CCC1CCCN(C(=O)c2ccsc2)C1)N1CCN(c2ccccn2)CC1 (stereo not given)	none (no result: Luc counter)
Cc1cc(C)n(-c2nc3ccccc3c(=O)n2OCC(=O)N(C)C)n1	none
Cc1ccc(NCc2nnc(SCC(=O)O)n2Cc2ccccc2)cc1Cl	none
Nc1c(OCC(=O)O)ccc2cc(S(=O)(=O)O)ccc12	none (no result: RORgamma inh, VP16 counter)
Oc1csc(Cc2nc(-c3ccc(Br)cc3)cs2)n1	RORgamma inh inconclusive
Cc1ccc(OCC(=O)N/N=C\c2cccs2)c([N+](=O)[O-])c1	RORgamma inh inconclusive, VP16 counter inconclusive
O=C(Nc1nc2ccccc2s1)c1ccc(F)cc1	RORgamma inh 4.47µM, VP16 counter inconclusive
Nc1ncnc2c1ncn2[C@@H]1O[C@H](COP(=O)(O)OP(=O)(O)OP(=O)(O)O)[C@@H](O)[C@H]1O	none (no result: Luc counter)
O[C@H](COc1ccccc1)CN1CCCCC1	none (no result: RORgamma inh, VP16 counter)
N#Cc1ccc(CS(=O)(=O)c2ccccc2)cc1	none
COc1ccc(NC(=O)c2cccc(N3C(=O)C4C5C=CC(C6CC56)C4C3=O)c2)cc1 (stereo not given)	RORgamma inh inconclusive (no result: Luc counter)

Compound activity (PubChem BioAssay)
